The whole screen tested about 310,000 compounds, of which about 14,000 (4.5%) showed an effect of 50% or more. Effects have a minus sign here. For the sample, strong results were picked, then their nearest neighbours and some compounds at random.
Biological target: human ether-à-go-go-related gene (hERG) potassium channel (human, UniProt Q12809)
Experiment: primary screen, population patch clamp on CHO cells stably expressing hERG; higher = less effect of the substance
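Also: peak tail current of the secondary pulse compared with the same well before compound.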

human ether-à-go-go-related gene (hERG) potassium channel, sequence (Q12809 whole entry, looked up): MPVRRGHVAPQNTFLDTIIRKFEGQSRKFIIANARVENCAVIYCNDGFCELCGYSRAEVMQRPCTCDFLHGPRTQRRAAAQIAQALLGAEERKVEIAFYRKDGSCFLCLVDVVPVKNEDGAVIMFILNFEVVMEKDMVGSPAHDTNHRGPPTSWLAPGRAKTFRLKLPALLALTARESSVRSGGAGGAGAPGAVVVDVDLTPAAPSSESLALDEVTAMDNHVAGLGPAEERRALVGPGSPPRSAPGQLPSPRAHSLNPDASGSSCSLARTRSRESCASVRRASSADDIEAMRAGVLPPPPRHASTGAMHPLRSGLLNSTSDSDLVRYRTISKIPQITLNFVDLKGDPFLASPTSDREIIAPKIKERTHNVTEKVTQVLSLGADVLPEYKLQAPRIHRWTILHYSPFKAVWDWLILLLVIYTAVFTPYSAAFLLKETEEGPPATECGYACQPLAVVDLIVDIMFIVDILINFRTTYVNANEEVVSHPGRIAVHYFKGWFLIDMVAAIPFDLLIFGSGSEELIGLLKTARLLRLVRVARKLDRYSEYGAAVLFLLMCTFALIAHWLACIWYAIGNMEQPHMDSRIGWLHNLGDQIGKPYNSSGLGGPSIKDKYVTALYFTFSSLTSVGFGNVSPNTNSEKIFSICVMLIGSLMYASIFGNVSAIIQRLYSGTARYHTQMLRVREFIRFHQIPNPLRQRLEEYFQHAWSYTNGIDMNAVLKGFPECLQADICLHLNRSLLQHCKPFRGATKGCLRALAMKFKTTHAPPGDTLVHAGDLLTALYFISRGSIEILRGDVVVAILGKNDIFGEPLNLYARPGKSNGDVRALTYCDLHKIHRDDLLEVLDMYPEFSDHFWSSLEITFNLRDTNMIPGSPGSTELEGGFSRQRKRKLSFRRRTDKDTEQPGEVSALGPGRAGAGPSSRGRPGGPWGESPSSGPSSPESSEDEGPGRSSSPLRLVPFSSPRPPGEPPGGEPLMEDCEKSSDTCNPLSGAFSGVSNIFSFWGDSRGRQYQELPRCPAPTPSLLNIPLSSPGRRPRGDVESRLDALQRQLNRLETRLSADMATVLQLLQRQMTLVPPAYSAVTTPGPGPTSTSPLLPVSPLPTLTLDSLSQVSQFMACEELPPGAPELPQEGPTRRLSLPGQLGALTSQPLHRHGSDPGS

First: COc1cccc(-n2cc(C(=O)NCCCOC(C)C)c3ccccc3c2=O)c1
Second: COCCCNC(=O)c1cn(-c2cccc(OC)c2)c(=O)c2ccccc12
The “hERG current change (%, negative = inhibition) at 10uM” value of the first is lower: -6.95% for the first, 18.1% for the second.

First: CCN(CC)CCCNC(=O)c1cn(-c2cccc(OC)c2)c(=O)c2ccccc12
Second: COc1ccc(NC(=O)CN2C(=O)C(C)Oc3ccc(C)cc32)cc1 (centres unmarked)
The “hERG current change (%, negative = inhibition) at 10uM” value of the first is lower: -68.5% for the first, 3.11% for the second.

Going from CC(/C=C/c1ccccc1)=N\NC(=O)CNC(=O)c1ccccc1Cl to CC(NC(=O)COc1ccccc1Cl)c1ccccc1 (centres unmarked), the “hERG current change (%, negative = inhibition) at 10uM” value rises from 7.15% to 7.82%.

First: O=C(CSC1CC(=O)N(c2ccc(C(=O)O)cc2)C1=O)Nc1ccc2ccccc2c1 (centres unmarked)
Second: O=C(Nc1ccc(S(=O)(=O)N2C[C@@H]3C[C@@H](C2)c2cccc(=O)n2C3)cc1)c1ccc(F)cc1
The “hERG current change (%, negative = inhibition) at 10uM” value of the first is higher: 15.8% for the first, -2.39% for the second.

Compared with CCN(CC)CCNc1ccc(Cl)cc1[N+](=O)[O-].Cl, CN(C)CCNc1ccc(Cl)cc1[N+](=O)[O-] is higher in “hERG current change (%, negative = inhibition) at 10uM” value: -61.6% for the first, -18.7% for the second.

First: Cc1ccc(C(=O)NCCNc2ccc(Cl)cc2[N+](=O)[O-])o1
Second: Cc1ccoc1C(=O)NCCNc1ccc(Cl)cc1[N+](=O)[O-]
The “hERG current change (%, negative = inhibition) at 10uM” value of the first is lower: -60% for the first, -30.5% for the second.

Compared with O=C(NCCNc1ccccc1[N+](=O)[O-])c1cc(F)c(F)cc1Cl, O=C(NCCNc1ccccc1[N+](=O)[O-])c1ccccc1F is higher in “hERG current change (%, negative = inhibition) at 10uM” value: -52.1% for the first, 4.11% for the second.

Going from O=C(NCCCNc1ccc(C(F)(F)F)cc1[N+](=O)[O-])c1cc(F)c(F)cc1Cl to O=C(NCCNc1ccc(Cl)cc1[N+](=O)[O-])c1cccnc1, the “hERG current change (%, negative = inhibition) at 10uM” value falls from -15.7% to -29.4%.

First: CCNCCNc1ccc(Cl)cc1[N+](=O)[O-].Cl
Second: COc1ccc(C(=O)NCCSc2ccc(C)cc2)cc1
The “hERG current change (%, negative = inhibition) at 10uM” value of the first is lower: -20.3% for the first, -11% for the second.

Going from COc1ccccc1NC(=O)NCC(c1ccco1)N1CCCCC1 (centres unmarked) to Cc1ccccc1NC(=O)/C(=C\c1cccs1)NC(=O)c1ccco1, the “hERG current change (%, negative = inhibition) at 10uM” value falls from 14.8% to -7.17%.

Going from Cc1ccc(S(=O)(=O)Nc2ccc(SC(F)F)cc2)c(C)c1 to Cc1ccc(NC(=O)/C(=C/c2cccs2)NC(=O)c2ccco2)cc1, the “hERG current change (%, negative = inhibition) at 10uM” value falls from 10.3% to 6.71%.

Going from CN1CCN(C(=O)/C(=C/c2cccs2)NC(=O)c2ccco2)CC1 to CN1CCN(C(=O)/C(=C\c2cccs2)NC(=O)c2ccco2)CC1, the “hERG current change (%, negative = inhibition) at 10uM” value rises from -70.5% to -67.4%.

First: O=C(N/C(=C/c1cccs1)C(=O)N1CCOCC1)c1ccco1
Second: O=C(N/C(=C\c1cccs1)C(=O)N1CCOCC1)c1ccco1
The “hERG current change (%, negative = inhibition) at 10uM” value of the first is lower: -1.03% for the first, 0.17% for the second.

Compared with CC(=O)Nc1nc(N)n(-c2ccccc2)n1, Clc1ccc(-c2ncc3ccccn23)cc1 is lower in “hERG current change (%, negative = inhibition) at 10uM” value: 3.2% for the first, -4.95% for the second.

First: CN(c1ccc(C(=O)NCc2ccc3c(c2)OCO3)cc1)S(=O)(=O)c1ccccc1
Second: O=c1[nH]c2cc3c(cc2cc1CN(Cc1cccnc1)C(=S)NCc1ccco1)OCO3
The “hERG current change (%, negative = inhibition) at 10uM” value of the first is higher: -4.02% for the first, -52.5% for the second.

Going from O=C(NC1=NCCS1)C1CC2CCC1C2 (centres unmarked) to Cc1ccc(C)c2[nH]c(=O)c(CN(CC3CCCO3)C(=S)NCc3ccco3)cc12 (centres unmarked), the “hERG current change (%, negative = inhibition) at 10uM” value falls from 2.05% to -24.3%.

Going from COc1ccc(/C=N\NC(=O)c2cc(O)c(O)c(O)c2)cc1COc1ccc(C(=O)OCC(C)C)cc1 to CC(C)(C)c1ccc(OC(=O)c2ccc3snnc3c2)cc1, the “hERG current change (%, negative = inhibition) at 10uM” value falls from 21% to 20.4%.

Compared with Cc1ccc(C)c2[nH]c(=O)c(CN(Cc3cccs3)C(=S)NCc3ccco3)cc12, Cc1ccc(C)c2[nH]c(=O)c(CN(Cc3cccnc3)C(=S)NCc3ccco3)cc12 is lower in “hERG current change (%, negative = inhibition) at 10uM” value: -33% for the first, -61.1% for the second.

Compared with Cc1cc2cc(CN(CCN(C)C)C(=S)NCc3ccco3)c(=O)[nH]c2cc1C, CCN(CC)CCN(Cc1cc2cc(C)c(C)cc2[nH]c1=O)C(=S)NCc1ccco1 is lower in “hERG current change (%, negative = inhibition) at 10uM” value: -43.8% for the first, -52.8% for the second.

Compared with Cc1cc2cc(CN(Cc3cccs3)C(=S)NCc3ccco3)c(=O)[nH]c2cc1C, O=c1[nH]c2cc3c(cc2cc1CN(Cc1cccnc1)C(=S)NCc1ccco1)OCCO3 is higher in “hERG current change (%, negative = inhibition) at 10uM” value: -13.9% for the first, -5.62% for the second.

Compared with O=c1[nH]c2cc3c(cc2cc1CN(CCCO)C(=S)NCc1ccco1)OCO3, CN(C)CCN(Cc1cc2cc3c(cc2[nH]c1=O)OCO3)C(=S)NCc1ccco1 is lower in “hERG current change (%, negative = inhibition) at 10uM” value: 12% for the first, -11.4% for the second.

First: CCN(CC)CCCN(Cc1cc2cc3c(cc2[nH]c1=O)OCO3)C(=S)NCc1ccco1
Second: CCN(CC)CCN(Cc1cc2cc3c(cc2[nH]c1=O)OCO3)C(=S)NCc1ccco1
The “hERG current change (%, negative = inhibition) at 10uM” value of the first is higher: -38.2% for the first, -55.8% for the second.
